# Results: PubChem BioAssay (NCI)
# About 83,000 compounds went through this panel and 20% of them were active in at least one assay; those are over-represented in the sample as a whole.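 96-well plates, one dose, 48 hours. Percent growth reported; active if below 10.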 Unmarked numbers belong to inactive results. Activity calls are given as the source filed them.
# Experiments:
# Experiment in all cases: NCI-60 one-dose screen, 48 h (100 = growth as untreated, 0 = no growth, -100 = all killed)
# Details in all cases: 10 µM
# RPMI-8226 leukemia = test system: RPMI-8226 leukemia
# OVCAR-8 ovarian = test system: OVCAR-8 ovarian
# OVCAR-5 ovarian = test system: OVCAR-5 ovarian
# OVCAR-4 ovarian = test system: OVCAR-4 ovarian
# SK-OV-3 ovarian = test system: SK-OV-3 ovarian
# IGROV1 ovarian = test system: IGROV1 ovarian
# OVCAR-3 ovarian = test system: OVCAR-3 ovarian
# HS 578T breast = test system: HS 578T breast
# NCI/ADR-RES ovarian = test system: NCI/ADR-RES ovarian
# T-47D breast = test system: T-47D breast
# BT-549 breast = test system: BT-549 breast
# MDA-MB-435 melanoma = test system: MDA-MB-435 melanoma
# SW-620 colon = test system: SW-620 colon
# MCF7 breast = test system: MCF7 breast
# HCT-116 colon = test system: HCT-116 colon
# HCC-2998 colon = test system: HCC-2998 colon
# KM12 colon = test system: KM12 colon
# MDA-MB-468 breast = test system: MDA-MB-468 breast
Compound,growth (RPMI-8226 leukemia),growth (OVCAR-8 ovarian),growth (OVCAR-5 ovarian),growth (OVCAR-4 ovarian),growth (SK-OV-3 ovarian),growth (IGROV1 ovarian),growth (OVCAR-3 ovarian),growth (HS 578T breast),growth (NCI/ADR-RES ovarian),growth (T-47D breast),growth (BT-549 breast),growth (MDA-MB-435 melanoma),growth (SW-620 colon),growth (MCF7 breast),growth (HCT-116 colon),growth (HCC-2998 colon),growth (KM12 colon),growth (MDA-MB-468 breast)
CN1CCN(c2ccc(Nc3nc(NCCNC(=O)c4ccc(C(F)(F)F)cc4)c4sccc4n3)cc2)CC1,-40.1% (active),21%,42.3%,-33.2% (active),77%,65%,27.8%,-8.08% (active),38.5%,-6.48% (active),-13.9% (active),-95.2% (active),4.68% (active),-44.4% (active),15.2%,-22.5% (active),31.4%,5.65% (active)
O=C(c1ccc(O)cc1)C1[C@H](c2ccc(Br)cc2)[C@@H](c2ccccc2)NC12C(=O)Nc1ccccc12 (stereo partly specified),23%,32.4%,58.7%,34.1%,77.3%,25.8%,15%,28.5%,22.4%,38.4%,116%,13.4%,26.2%,8.43% (active),17.3%,-34.8% (active),1.31% (active),0.478% (active)
CC(=C(c1ccc(OCCCN(C)C)cc1)c1ccc(OCCCN(C)C)cc1)c1ccccc1,-54.4% (active),-72.7% (active),-98.5% (active),-96.9% (active),-90.3% (active),-95% (active),-93.6% (active),-71.2% (active),-98.1% (active),-84.9% (active),-69% (active),-98.1% (active),-44.9% (active),-82.2% (active),-10.4% (active),-94.8% (active),-93% (active),-93.9% (active)
CCOC(=O)C1NN(c2ccc(S(N)(=O)=O)cc2)c2nc3nc(-c4cccs4)cc(-c4cccs4)c3c(=O)n21 (stereo unspecified),77.9%,86.7%,100%,70.2%,93.6%,104%,89.9%,8.11% (active),88.6%,85.4%,50.1%,106%,93.1%,74.2%,81.2%,107%,69.7%,99.5%
O=C(c1ccc(-n2c(=O)[nH]c3ccccc3c2=O)cc1)N1CCOCC1,120%,108%,102%,114%,124%,104%,108%,101%,106%,99.7%,75.6%,102%,97.1%,101%,99.2%,116%,114%,94.7%
COc1csc(/C=N/NC(=O)c2[nH]c3ccc(Br)cc3c2-c2ccccc2)c1,6.04% (active),2.26% (active),17.5%,30.3%,26.3%,22%,6.96% (active),-1.74% (active),-35.2% (active),47.1%,31.8%,-43.6% (active),17.9%,-3.06% (active),-29.4% (active),7.87% (active),3.46% (active),-18% (active)
CC(=O)C1=C(C)NC(SCC(=O)Nc2ccc(S(=O)(=O)Nc3cc(C)on3)cc2)=NC1c1ccccc1 (stereo unspecified),99.8%,107%,109%,100%,101%,114%,107%,95.6%,103%,99.3%,114%,99.6%,106%,87.5%,105%,112%,99.8%,111%
O=C(CS(=O)(=O)c1oc(-c2ccc(Cl)cc2)nc1S(=O)(=O)c1ccccc1)N1CCCC1,-13.8% (active),-31.8% (active),-51.4% (active),-90.1% (active),97.9%,74.4%,-90.1% (active),60.2%,9.98% (active),-66.9% (active),-3.43% (active),-41.8% (active),-70.1% (active),-70.1% (active),0.106% (active),21.8%,61.7%,-90.5% (active)
O=C(O)CCCCCCCCCCN1C(=O)/C(=C/c2cnc(-c3ccc(Cl)cc3)s2)SC1=S,74.9%,-2.09% (active),56.9%,67%,3.51% (active),23.9%,-15.1% (active),58.6%,11%,47.2%,-17.1% (active),49%,27.6%,27.1%,4.89% (active),82.4%,14%,52.3%
C#Cc1ccc(S(=O)(=O)Nc2cccc(-c3csc(NC(C)=O)n3)c2)cc1,42.1%,85.5%,101%,59.7%,88.9%,49.5%,82.7%,83.6%,70.8%,42.8%,55.7%,51.5%,95.2%,64.5%,77.9%,91.3%,69.4%,37.9%
O=S(=O)(c1ccc(Cl)cc1)c1nc(-c2ccccc2)oc1S(=O)(=O)c1ccc(Cl)cc1,36.3%,81.5%,101%,92.8%,94%,91.7%,89.1%,87.4%,81.2%,78.8%,142%,82.3%,46.8%,36.3%,58.9%,95.8%,93.2%,76%
O=C(Nc1cc(Cl)cc(Cl)c1)Nc1cc(Cl)cc(Cl)c1,-42.4% (active),0.191% (active),1.87% (active),10.8%,-15.8% (active),7.38% (active),-31.5% (active),-19.3% (active),-24.1% (active),-18.9% (active),-41.1% (active),-47% (active),-42.3% (active),-21.2% (active),-79.3% (active),-27.3% (active),-22.9% (active),-40.1% (active)
COc1ccc(-c2ccc(/C=N/NC(=O)c3[nH]c4ccc(Br)cc4c3-c3ccccc3)s2)cc1,57.7%,51.9%,12.8%,79.6%,117%,110%,97.5%,54%,59.9%,72%,117%,107%,44.8%,6.19% (active),37.5%,112%,85.5%,76.6%
COc1cccc(-c2nn(-c3ccccc3)cc2-c2ccnc(NCCCNC(=O)Nc3ccc(F)cc3)c2)c1,-27.4% (active),11.1%,27.1%,22.8%,3.71% (active),15.8%,28.4%,-3.48% (active),-35.6% (active),4.77% (active),-20.6% (active),-59% (active),14.5%,-15.5% (active),6.26% (active),-25.1% (active),5.44% (active),-54.7% (active)
COc1ccc2nc(Nc3cccc(NC(=O)c4ccc(CN5CCN(C)CC5)c(C(F)(F)F)c4)c3)ccc2c1,-33% (active),-38.1% (active),-75% (active),-27.1% (active),-48.8% (active),-69.8% (active),-36% (active),-23.1% (active),-37.9% (active),-25.9% (active),-45.8% (active),-96% (active),-89.7% (active),-97.1% (active),-15.3% (active),-99.4% (active),-68.1% (active),-97.1% (active)
O=C1Nc2cc(Cl)ccc2/C1=C/c1ccc(OCc2ccc(Br)cc2F)cc1,0.87% (active),-79.6% (active),25.2%,-53.8% (active),-20.3% (active),-41.9% (active),-82.1% (active),-16.8% (active),-71% (active),-48.4% (active),-18.7% (active),-27.5% (active),-56% (active),6.09% (active),-73% (active),19.5%,-7.72% (active),-70.1% (active)
Nc1n[nH]c2cccc(C#Cc3cccc(NC(=O)Nc4cc(C(F)(F)F)cc(C(F)(F)F)c4)c3)c12,-16.3% (active),-5.59% (active),-46% (active),-3.45% (active),-28.9% (active),-66% (active),-20.4% (active),-20.5% (active),-48.9% (active),-11.3% (active),-66.8% (active),-76.7% (active),-75.7% (active),-37.2% (active),2.34% (active),-95.3% (active),-61.5% (active),-59.7% (active)
